Experimental data: PubChem BioAssay (Tox21)
Results filed as inconclusive are left out. Where a call stands in place of a potency, no number is given. Calls of active or inactive are those of the source. Calls come from the whole dose curve; as a rule, active = well fitted cell-killing curve with a large enough effect in the repeat runs; inconclusive = weak or mixed curves; inactive = no such curve, though single readings can be large or run the other way.

Assay: qHTS assay for identifying genotoxic compounds that show differential cytotoxicity against isogenic chicken DT40 cell lines with known DNA damage response pathways - Rad54/Ku70 mutant cell line (AID 743015); note: nearly all actives have a fitted effect of over 60% in size
Settings: DT40 Rad54/Ku70 mutant viability, CellTiter-Glo, 40 h; series mostly up to 66.8 µM
Source text: National Center for Advancing Translational Sciences [NCATS]
NIH Chemical Genomics Center [NCGC]
U.S. Environmental Protection Agency [EPA]
National Institutes of Environmental Health Sciences [NIEHS]
National Toxicology Program [NTP]
U.S. Food and Drug Administration [FDA]
DNA repair pathways play a critical role in cellular homeostasis by repairing DNA damage induced by endogenous processes and xenobiotics. Isogenic chicken DT40 cell lines deficient in different DNA repair pathways can be used to identify genotoxic compounds and aid in characterizing the nature of the DNA damage induced. Two DNA repair-deficient cell lines with disrupted genes, Rad54/Ku70 or Rev3, were used to screen the Tox21 10K compound library. Possible genotoxicity was based on the presence of a significant increase in cytotoxicity in one or more of the DNA repair-deficient cell lines compared to that observed in the parental DNA repair-proficient cell line. CellTiter Glo viability assay (Promega, Madison, WI) was used to measure cell viability in these cells after compound treatment. This assay includes the data from the Rad54/Ku70 mutant cell line.
Tox21 Assay Protocol Summary:
300 DT40 mutant cells in 5 uL/well were dispensed into white, solid-bottom 1536-well plates using a Multidrop Combi (ThermoFisher Scientific, Waltham, MA) dispenser. After the assay plates were incubated at 37 C/5% CO2 for approximately 0.5 hour, 23 nL of compounds dissolved in DMSO, positive controls or DMSO only was transferred into the assay plate by a pintool work station (Kalypsys, San Diego, CA). The assay plates were incubated at 37 C/5% CO2 for 40 hours. After 5 uL per well of CellTiter-Glo reagent was added into each well of the assay plates, the plates were incubated for 30 min at room temperature and the luminescence intensity of the plates was measured using a ViewLux (PerkinElmer, Shelton, CT) plate reader.

| Structure (SMILES) | Potency |
| --- | --- |
| O=C(OCc1ccccc1)C(=O)OCc1ccccc1 | inactive |
| Cc1c(I)c(=O)n(-c2ccccc2)n1C | inactive |
| O=C(OCC1(COC(=O)c2cccnc2)CCCC(COC(=O)c2cccnc2)(COC(=O)c2cccnc2)C1O)c1cccnc1 | inactive |
| CC(CC=O)CCCC(C)(C)O (stereo not given) | inactive |
| CC(=O)Nc1ccc(S(=O)(=O)Cl)cc1 | inactive |
| COc1ccc2c(c1OC)C(=O)O[C@@H]2[C@H]1c2c(cc3c(c2OC)OCO3)CCN1C | inactive |
| O=C(CCNNC(=O)c1ccncc1)NCc1ccccc1 | inactive |
| Nc1nnc(-c2cccc(Cl)c2Cl)c(N)n1 | inactive |
| C[Si](C)(C)C | inactive |
| CO[C@@H]1[C@@H](OC(N)=O)[C@@H](O)[C@H](Oc2ccc3c(O)c(NC(=O)c4ccc(O)c(CC=C(C)C)c4)c(=O)oc3c2C)OC1(C)C | inactive |
| CC(=O)OC(C)OC(=O)C(C)c1ccc(-c2ccccc2)c(F)c1 (stereo not given) | inactive |
| CCCCCCCCCC(C)=O | inactive |
| O=S(=O)(O)c1cc(O)c2ccc(Nc3ccccc3)cc2c1 | inactive |
| CN1CCN(CC(=O)N2c3ccccc3C(=O)Nc3cccnc32)CC1 | inactive |
| CCCCC(CC)COCCO (stereo not given) | inactive |
| Brc1ccc(-c2ccccc2)cc1 | inactive |
| CCCOC(OCCC)OCCC | inactive |
| CC(COC(C)(C)C)OCCCO (stereo not given) | inactive |
| CCOCCOCCOCC | inactive |
| C=Cc1ccccn1 | inactive |

| Structure (SMILES) | Potency |
| --- | --- |
| O=C(NCC(O)CO)c1c(I)c(C(=O)NCC(O)CO)c(I)c(N(CCO)C(=O)CO)c1I (stereo not given) | inactive |
| CC(C)=CCOC(=O)c1ccccc1 | inactive |
| O=C(CS(=O)Cc1ccco1)NC/C=C\COc1cc(CN2CCCCC2)ccn1 (stereo not given) | inactive |
| C[C@@H](O)[C@H]1C(=O)N2C(C(=O)O)=C(SCCN=CN)C[C@H]12 | inactive |
| Oc1cn2c(n1)Nc1ccc(Cl)c(Cl)c1C2 | inactive |
| Cc1ccc2c(c1)OCC(=O)CO2 | inactive |
| NNc1nnc(NN)c2ccccc12 | inactive |
| CC(C)CCCC(C)(C)O | inactive |
| CC(=O)CCCCn1c(=O)c2c(ncn2C)n(C)c1=O | inactive |
| Cc1ccccc1OCC(O)CO (stereo not given) | inactive |
| C[C@H](N)[C@H](O)c1cccc(O)c1 | inactive |
| C[C@@H](Oc1ccc(CNC(=O)c2cccnc2Oc2ccc3c(c2)OCO3)c(F)c1)C(=O)O | inactive |
| CC(=O)Nc1cccc(C)c1 | inactive |
| N[C@@H](COP(=O)(O)O)C(=O)O | inactive |
| COc1cc(NS(=O)(=O)c2ccc(N)cc2)nc(OC)n1 | inactive |
| c1ccc2c(c1)ccc1c3ccccc3ccc21 | inactive |
| CCN(CC)CC(=O)Nc1c(C)cccc1C | inactive |
| CCOC(=O)CC(=O)c1ccccc1 | inactive |
| CCCCCCCCCCl | inactive |
| CCC(C)NC(N)=O (stereo not given) | inactive |
